Laboratory results reported in PubChem BioAssay (NCATS).
Results filed as inconclusive are left out. Activity calls are given as the source filed them. Calls follow the shape of the dose curve; as a rule, active = well fitted curve in the direction sought with a large enough effect; inconclusive = small, poorly fitted or top-dose-only effect, or another doubt; inactive = no such curve, though single readings can be large; an effect the other way counts as inactive or inconclusive.

What was measured:
[1] = Cellular Toxicity (caspase-3) Mesangial (AID 660); details: mesangial cells, normalized: DMSO 0%, 100 µM tamoxifen 100%; at 91.7 µM (top of the series);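 also: combined caspase 3 and 7 activity read by Caspase-Glo luminescence; cells exposed to compound for 16 h before the caspase read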
Method in brief: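 Seed cells derived from normal human renal glomeruli, incubate 5 h, add compounds across concentrations and incubate 16 h at 37 °C. Caspase 3/7 activation is then quantified by luciferase light, with AC50 derived by Hill modeling.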

[2] = Cellular Toxicity (caspase-3) SK-N-SH (AID 661);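 also: 0% = DMSO basal and 100% = 10 µM staurosporine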
Method in brief: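 Cells were seeded and incubated 5 hr at 37 °C, dosed with compound over a concentration range for 16 hr, then given Caspase-Glo 3/7 reagent for 1 hr at room temperature before luminescence reading.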

[3] = Cellular Toxicity (caspase-3) H-4-II-E (AID 663); details: H-4-II-E rat hepatoma, scaled: DMSO 0%, 100 µM tamoxifen 100%; at 92.2 µM (top of the series);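 also: cells exposed to compound for 16 hr before readout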
Method in brief: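 Caspase 3/7 activation measured in H-4-II-E cells in complete culture medium after 16 hr treatment at 37 °C, using luciferase-coupled substrate readout; AC50 values come from Hill-equation fits of normalized concentration-response data.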

[4] = Cellular Toxicity (caspase-3) Hek293 (AID 664); details: HEK293 caspase-3 activation, DMSO = 0%, 100 µM tamoxifen = 100%; at 92.2 µM (top of the series);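 also: cells exposed to compound for 16 h at 37 °C before readout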
Method in brief: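 qHTS, HEK293 (human embryonic kidney), 16 h cpd exposure in complete medium. Caspase-3/7 activation = luminescence increase; normalized to DMSO/100 uM tamoxifen; Hill-fit AC50.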

[5] = Cellular Toxicity (caspase-3) N2a (AID 665);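 also: compound exposure lasted 16 h at 37 °C before readout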
Method in brief: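 Caspase-3/7 activation, measured as increased luminescence from aminoluciferin release, is quantified in mouse N2a cells exposed to compounds for 16 h. Values are normalized to DMSO and 10 uM staurosporine, with AC50 derived by Hill modelling.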

[6] = Cellular Toxicity (caspase-3) NIH 3T3 (AID 666);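 also: caspase signal read after 16 h compound exposure; 0% = DMSO basal and 100% = 100 µM tamoxifen stimulation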
Method in brief: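 Cells were plated at 1000 per well and incubated 5 hr at 37°C, then compound was added for 16 hr. Caspase-Glo 3/7 reagent followed for 20 min at room temperature before luminescence was read.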

[7] = Cellular Toxicity (caspase-3) Renal Proximal Tubule (AID 667); details: Potency: caspase-3 activation;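 also: cells exposed to compound for 16 hours at 37 °C before detection; 0% = DMSO basal and 100% = 10 µM staurosporine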
Method in brief: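 AC50 derived by standard Hill fit of concentration-response data, normalized between DMSO basal and 10 uM staurosporine as 100% stimulation. Cells: primary rat kidney proximal tubule, 16 h treatment at 37 °C.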

[8] = biological target: Cytochrome P450 3A4 (Homo sapiens) (UniProt P08684); experiment: qHTS Assay for Inhibitors and Substrates of Cytochrome P450 3A4 (AID 884); also: % is scaled to controls: 0 for no effect and ±100 for the full control effect; nearly all actives have a fitted effect of over 50% in size
Method in brief: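 Luminescent readout of luciferin produced by CYP3A4 (20 nM) dealkylation of Luciferin-PPXE, 25 uM (its KM). NADPH-driven reaction ran 60 min at RT after 10 min compound preincubation; data scaled to 57 uM ketoconazole as 100% inhibition.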

[9] = Cell Viability - LYMP2-001 (AID 921);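 also: cells exposed to compound for 24 h at 37 °C; 0% = DMSO only and full inhibition = tetraoctylammonium bromide control wells; nearly all actives have a fitted effect of over 70% in size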
Method in brief: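 Steps: seed 2500 lymphoblastoid cells/well; 5 hr, 37 C; add compound; 24 hr, 37 C; CellTiter-Glo reagent, 30 min room temperature; read luminescence. Concentration-response modeled by Hill equation for AC50.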

[10] = MultiTox-Fluor Cytotoxicity Assay - LYMP1-001 - Live Cells (AID 947);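 also: 0% = DMSO only and full inhibition = tetraoctylammonium bromide control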
[11] = Cell Viability - LYMP1-002 - Assay at 16 hr (AID 948);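 also: 0% = DMSO alone and full effect = 92 µM tetraoctylammonium bromide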
Method in brief: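 Seed 2500 LYMP1-002 cells per well in complete medium and hold 5 hr at 37 C. Add compound across a concentration series and incubate 16 hr at 37 C. Add CellTiter-Glo, wait 30 min at room temperature, read luminescence.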

[12] = MultiTox-Fluor Cytotoxicity Assay - LYMP1-002 - Live Cells (AID 955); also: % is scaled to controls: 0 for no effect and ±100 for the full control effect
Method in brief: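 Cells were seeded at 2500 per well and incubated 5 hr. Compounds were then added for 16 hr at 37 C, followed by MultiTox-Fluor reagent for 60 min at room temperature and fluorescence reading of viable-cell protease signal.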

[13] = MultiTox-Fluor Cytotoxicity Assay - LYMP1-002 - Dead Cells (AID 960); also: nearly all actives have a fitted effect of over 60% in size
Method in brief: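 Cells were plated, rested 5 hr, then treated with compound dilution series for 16 hr at 37 C. After adding substrate reagent and 60 min at room temperature, dead-cell protease fluorescence gave concentration-response curves fitted by the Hill equation.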

[14] = MultiTox-Fluor Cytotoxicity Assay - LYMP1-003 - Dead Cells (AID 961); also: nearly all actives have a fitted effect of over 70% in size
Method in brief: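 LYMP1-003 lymphoblastoid, 2500 cells/well, 5 hr settle then 16 hr cpd at 37 C; MultiTox-Fluor reagent 60 min RT; Ex/Em 485/520 dead-cell signal; norm. DMSO = 0%, 15 uM tetraoctylammonium bromide = 100%; Hill AC50.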

[15] = MultiTox-Fluor Cytotoxicity Assay - LYMP1-003 - Live Cells (AID 962);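 also: cells exposed to compound for 16 hours at 37 °C; 0% = DMSO only and full loss = 92 µM tetraoctylammonium bromide; cytotoxic hits lower the live-cell protease signal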
Method in brief: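 Acute cytotoxicity is scored as a drop in live-cell protease activity in human lymphoblastoid LYMP1-003 cells after 16 hr compound exposure at 37 C. AC50 values come from Hill-equation modelling of concentration-response data.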

[16] = Cell Viability - LYMP1-003 - Assay at 24 hr (AID 963);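 also: plate controls were DMSO only for no effect and tetraoctylammonium bromide positive control for full effect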
Method in brief: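 Cytotoxicity is scored as a concentration-dependent fall in ATP-linked luciferase signal in human lymphoblastoid LYMP1-003 cells treated 24 hr at 37 C in complete culture medium.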

[17] = Cell Viability - LYMP1-003 - Assay at 40 hr (AID 964); also: % is scaled to controls: 0 for no effect and ±100 for the full control effect; nearly all actives have a fitted effect of over 60% in size
Method in brief: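 Luminescent ATP signal (CellTiter-Glo) served as the viability read-out after 40 hr compound treatment of human lymphoblastoid LYMP1-003 cells at 37 C. Decreases in ATP were fitted with the Hill equation to give AC50.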

[18] = Cell Viability - LYMP2-003 (AID 965);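 also: cells exposed to compounds for 24 h before reading; 0% = DMSO only and full effect = 92 µM tetraoctylammonium bromide; nearly all actives have a fitted effect of over 50% in size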
Method in brief: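 Seed 2500 lymphoblastoid cells/well; incubate 5 hr, 37 C; add compounds; incubate 24 hr, 37 C; add CellTiter-Glo, 30 min RT; read luminescence. AC50 from Hill fit.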

[19] = MultiTox-Fluor Cytotoxicity Assay - LYMP1-001 - Dead Cells (AID 946)
Method in brief: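 Seed 2500 LYMP1-001 cells/well, incubate 5 hr at 37 C; add compound, 16 hr at 37 C; add MultiTox-Fluor reagent, 60 min RT; read dead-cell fluorescence Ex/Em=485/520. Normalize to DMSO and 15 uM tetraoctylammonium bromide.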

Chain of Cytochrome P450 3A4 (Homo sapiens) (P08684 whole entry, looked up): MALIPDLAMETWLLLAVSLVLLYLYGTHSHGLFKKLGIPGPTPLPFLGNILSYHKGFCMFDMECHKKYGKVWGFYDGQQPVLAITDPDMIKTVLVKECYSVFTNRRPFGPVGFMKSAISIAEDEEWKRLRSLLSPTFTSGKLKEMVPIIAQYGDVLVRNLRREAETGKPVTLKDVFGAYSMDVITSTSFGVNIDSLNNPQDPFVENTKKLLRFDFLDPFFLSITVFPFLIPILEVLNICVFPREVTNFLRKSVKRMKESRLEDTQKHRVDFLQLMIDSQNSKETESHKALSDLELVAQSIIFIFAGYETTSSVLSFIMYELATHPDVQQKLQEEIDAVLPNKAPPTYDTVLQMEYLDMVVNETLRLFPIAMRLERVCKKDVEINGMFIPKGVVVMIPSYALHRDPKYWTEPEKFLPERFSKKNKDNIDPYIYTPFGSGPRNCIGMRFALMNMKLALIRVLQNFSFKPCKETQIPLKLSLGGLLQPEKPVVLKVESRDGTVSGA

Cc1cc(C)cc(O)c1
inactive: caspase-3 activation [1] -0.0828% | outcome [2] | caspase-3 activation [3] -0.413% | caspase-3 activation [4] 0.338% | outcome [5] | outcome [6] | Potency [7] | Potency [8] | Potency [9] | outcome [10] | outcome [11] | outcome [12] | outcome [13] | Potency [14] | Potency [15] | Potency [16] | Potency [17] | Potency [18]

NC(=O)CCCCC(N)=O
inactive: caspase-3 activation [1] -0.354% | outcome [2] | caspase-3 activation [3] 0.202% | caspase-3 activation [4] -0.72% | outcome [5] | outcome [6] | Potency [7] | Potency [8] | Potency [9] | outcome [19] | outcome [12] | outcome [13] | Potency [14] | Potency [15] | Potency [16] | Potency [17] | Potency [18]

CC(=O)c1cccc([N+](=O)[O-])c1
inactive: caspase-3 activation [1] 1.01% | outcome [2] | caspase-3 activation [3] -1.03% | caspase-3 activation [4] 2.43% | outcome [5] | outcome [6] | Potency [7] | Potency [8] | Potency [9] | outcome [10] | outcome [11] | outcome [12] | outcome [13] | Potency [14] | Potency [16] | Potency [17] | Potency [18]

ON=C1CCCCC1
inactive: caspase-3 activation [1] 0.894% | outcome [2] | caspase-3 activation [3] 1.35% | caspase-3 activation [4] 2.27% | outcome [5] | outcome [6] | Potency [7] | Potency [8] | Potency [9] | outcome [10] | outcome [11] | outcome [13] | Potency [14] | Potency [15] | Potency [17] | Potency [18]

C/C=C1\CC2C=CC1C2 (stereo not drawn)
inactive: caspase-3 activation [1] -0.567% | outcome [2] | caspase-3 activation [3] 0.51% | caspase-3 activation [4] -0.412% | outcome [5] | outcome [6] | Potency [7] | Potency [8] | Potency [9] | outcome [19] | outcome [12] | outcome [13] | Potency [14] | Potency [15] | Potency [16] | Potency [17] | Potency [18]

CC(O)COC(C)(C)C (stereo not drawn)
inactive: caspase-3 activation [1] -1.28% | outcome [2] | caspase-3 activation [3] -0.238% | caspase-3 activation [4] 2.41% | outcome [5] | outcome [6] | Potency [7] | Potency [8] | Potency [9] | outcome [19] | outcome [11] | outcome [13] | Potency [14] | Potency [15] | Potency [16] | Potency [18]

Cc1c(N)cccc1[N+](=O)[O-]
inactive: caspase-3 activation [1] 0.18% | outcome [2] | caspase-3 activation [3] -0.123% | caspase-3 activation [4] 1.08% | outcome [5] | outcome [6] | Potency [7] | Potency [8] | Potency [9] | outcome [19] | outcome [11] | outcome [13] | Potency [14] | Potency [15] | Potency [16] | Potency [17] | Potency [18]

CC(C)CCOC(=O)/C=C/c1ccccc1
inactive: caspase-3 activation [1] 0.297% | outcome [2] | caspase-3 activation [3] 1.34% | caspase-3 activation [4] 1.37% | outcome [5] | outcome [6] | Potency [7] | Potency [8] | Potency [9] | outcome [19] | outcome [11] | outcome [13] | Potency [14] | Potency [15] | Potency [16] | Potency [17] | Potency [18]

Cc1ccc(C)cc1
inactive: caspase-3 activation [1] -0.809% | outcome [2] | caspase-3 activation [3] 1.14% | caspase-3 activation [4] -2.53% | outcome [5] | outcome [6] | Potency [7] | Potency [8] | Potency [9] | outcome [19] | outcome [11] | outcome [13] | Potency [14] | Potency [16] | Potency [17] | Potency [18]

O=[N+]([O-])c1c(Cl)cc(Cl)cc1Cl
inactive: caspase-3 activation [1] -0.0612% | outcome [2] | caspase-3 activation [3] 0.356% | caspase-3 activation [4] -0.873% | outcome [5] | outcome [6] | Potency [7] | Potency [8] | Potency [9] | outcome [10] | outcome [11] | outcome [12] | outcome [13] | Potency [15] | Potency [16] | Potency [17] | Potency [18]

Cc1ccc(C)c(O)c1
inactive: caspase-3 activation [1] 0.131% | outcome [2] | caspase-3 activation [3] 0.256% | caspase-3 activation [4] 0.519% | outcome [5] | outcome [6] | Potency [7] | Potency [8] | Potency [9] | outcome [10] | outcome [11] | outcome [12] | outcome [13] | Potency [14] | Potency [15] | Potency [16] | Potency [18]

O=C1CCC(=O)O1
inactive: caspase-3 activation [1] 0.974% | outcome [2] | caspase-3 activation [3] 0.691% | caspase-3 activation [4] 0.163% | outcome [5] | outcome [6] | Potency [7] | Potency [8] | Potency [9] | outcome [10] | outcome [11] | outcome [12] | outcome [13] | Potency [15] | Potency [17] | Potency [18]

Cc1ccc([N+](=O)[O-])c(N)c1
inactive: caspase-3 activation [1] -0.782% | outcome [2] | caspase-3 activation [3] -0.384% | caspase-3 activation [4] 0.555% | outcome [5] | outcome [6] | Potency [7] | Potency [8] | Potency [9] | outcome [10] | outcome [11] | outcome [12] | outcome [13] | Potency [14] | Potency [15] | Potency [16] | Potency [17] | Potency [18]

C=C(C)OC(C)=O
inactive: caspase-3 activation [1] -0.109% | outcome [2] | caspase-3 activation [3] 2.67% | caspase-3 activation [4] -0.975% | outcome [5] | outcome [6] | Potency [7] | Potency [8] | Potency [9] | outcome [10] | outcome [11] | outcome [12] | outcome [13] | Potency [14] | Potency [15] | Potency [16] | Potency [17] | Potency [18]

Cc1cccc(C(=O)O)c1
inactive: caspase-3 activation [1] -1.17% | outcome [2] | caspase-3 activation [3] -1.62% | caspase-3 activation [4] -3.34% | outcome [5] | outcome [6] | Potency [7] | Potency [8] | Potency [9] | outcome [10] | outcome [11] | outcome [12] | outcome [13] | Potency [14] | Potency [15] | Potency [16] | Potency [17] | Potency [18]

CC(C)Nc1ccccc1
inactive: caspase-3 activation [1] 1.26% | outcome [2] | caspase-3 activation [3] 0.457% | caspase-3 activation [4] 2.55% | outcome [5] | outcome [6] | Potency [7] | Potency [8] | Potency [9] | outcome [10] | outcome [11] | outcome [12] | outcome [13] | Potency [14] | Potency [15] | Potency [16] | Potency [17] | Potency [18]
